Source: PubChem
An excerpt weighted towards active compounds, which were near 4.1% of everything screened.
ssDAF12 agonist: activators of S. stercoralis DAF-12 nuclear receptor; HEK293 ssDAF-12/GRIP1 lit1-tk-luc reporter, luminescence; % of 3 µM dafachronic acid response; activation, % at 6.8 µM; 1% of 370,000 active;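 active = activation above the mean over all tested compounds plus 3 SD, cut at about 0.9% in these data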;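 also: 0% = DMSO-only wells and 100% = 3 µM delta7-dafachronic acid wells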
hgDAF-12 ag: activates the H. glycines DAF-12 receptor ligand-binding domain; activation, % at 6.8 µM; HEK293 GAL4-hgDAF12 UAS-luciferase reporter, agonist luminescence; normalized to butyrate control; 1.8% of 370,000 active;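 active = activation above a cutoff set at the mean of all screened compounds plus 3 SD, cut at about 10% in these data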;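 also: 0% = DMSO wells and 100% = sodium butyrate wells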
DAX1 inh-1: blocks DAX1 repression of SF-1 activated StAR promoter | 1.1% of 370,000 active | AID 652010 | HEK293T StAR-luciferase reporter, SF-1/DAX-1 repression relief | inhibition, % at 6.8 µM;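 active = inhibition above the mean over all tested compounds plus 3 SD, cut at about 3.6% in these data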;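 also: 0% = DAX-1 cells with DMSO and 100% = cells lacking DAX-1 with DMSO; higher inhibition means more luminescence from relief of DAX-1 repression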
DAX1 inh-2: inhibitors of human orphan nuclear receptor DAX1 (NR0B1). inhibition, % at 6.75 µM. P51843. HEK293 Gal4-DAX1 luciferase reporter, luminescence. 0.99% of 340,000 active;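 active = inhibition above the mean over all tested compounds plus 3 SD, cut at about 4.2% in these data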;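 also: 0% = DAX1-transfected cells with DMSO and 100% = empty-vector control cells with DMSO; inhibition shows as a rise in luminescence from relieved DAX1 repression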
Target sequence (P51843 207-470 limits assumed): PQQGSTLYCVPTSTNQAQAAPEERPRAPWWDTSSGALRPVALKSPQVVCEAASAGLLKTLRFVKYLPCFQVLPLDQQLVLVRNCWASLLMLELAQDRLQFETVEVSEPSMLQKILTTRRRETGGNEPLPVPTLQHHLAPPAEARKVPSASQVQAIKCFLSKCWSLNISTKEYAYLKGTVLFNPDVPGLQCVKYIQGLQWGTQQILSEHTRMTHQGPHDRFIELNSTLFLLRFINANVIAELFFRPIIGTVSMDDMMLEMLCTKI
hcDAF12 agonist: activators of H. contortus DAF-12 nuclear receptor | activation, % at 6.8 µM | 1.4% of 370,000 active | AID 652067 | HEK293 hcDAF-12 lit1-tk-luc reporter, luminescence; 0% DMSO, 100% Δ7-dafachronic acid;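 active = activation above the mean of all tested compounds plus 3 SD, cut at about 5.5% in these data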;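 also: 100% = response to 3 µM Δ7-dafachronic acid high control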
Numbers without * were called inactive; nt = no result given.

SMILES | ssDAF12 agonist | hgDAF-12 ag | DAX1 inh-1 | DAX1 inh-2 | hcDAF12 agonist
CCN(Cc1nc2ccccc2n1C)c1ccccc1 | 2.1* | 6 | 0 | 0 | 4
Cc1scc(C(=O)N/N=C/c2ccc(OC(C)C)cc2)c1C | 0 | 5 | 0 | 2 | 1
Cc1nn(-c2ccccc2)c2[nH]c(=O)cc(C(F)F)c12 | 1 | -1 | -1 | 1 | 1
COc1ccc(C2C(C(=O)NCCN(C)C)c3ccccc3C(=O)N2C)cc1OC (centres undefined) | -1 | 1 | -2 | 4.6* | -1
C#CCN1C(=O)S/C(=C/C=C/c2ccc(N(C)C)cc2)C1=O | 0 | 13* | 2 | 3 | 4
COC(=O)c1ccc2c(c1)C(NC(C)=O)CCc1cc(OC)c(OC)c(OC)c1-2 (centres undefined) | 0 | -4 | 4.3* | 1 | -1
CCOC(=O)c1ccc(OC)c(OC)c1Cl | -1 | 0 | -1 | 5.8* | -1
COc1cnn(-c2ccc(C)cc2)c(=O)c1Cl | -1 | 12* | 1 | 0 | 3
Cc1cc(=O)[nH]c(SCC(=O)Nc2cccc(S(=O)(=O)N3CCOCC3)c2)n1 | -1 | 0 | 3.7* | 1 | -2
CC(C)(C)S(=O)(=O)N1Cc2cc(CO)ccc2[C@@H]1CCO | -1 | 1 | 0 | nt | -1
CC(C)[C@H](NC(N)=O)C(=O)NNC(=O)COc1cccc(C(F)(F)F)c1 | -2 | 0 | 1 | 6.5* | -1
Cc1cc(C)n2nc(SCc3nc4ccccc4[nH]3)nc2n1 | -1 | -1 | 0 | 4.5* | -2
CCC(c1nnc(SCC(=O)Nc2ccc(NC(C)=O)cc2)n1Cc1ccccc1)N(C)C (centres undefined) | -1 | 2 | -1 | 1 | 1
O=C(Cc1csc(Nc2nc(=S)[nH]c3ccccc23)n1)NCc1cccc(Cl)c1 | 1 | 0 | -1 | 0 | 6.5*
Cc1c(COC(=O)NC(C)C)c(COC(=O)NC(C)C)c2n1CS(=O)(=O)C2 | -1 | -2 | -1 | nt | 0
CC(=O)O[C@@H]1C=C[C@@H](C#Cc2ccc(C(C)(C)C)cc2)O[C@@H]1COC(=O)NCc1ccccc1 | -1 | -2 | -1 | nt | -2
COc1ccc(CN2CCN(S(=O)(=O)c3ccccc3)CC2)cc1Br | 1.4* | -2 | 0 | 0 | -3
O=C(Cn1cnc2ccccc2c1=O)c1ccc(Br)cc1 | -1 | 12* | 2 | 0 | 1
Clc1ccc(C2Nc3ccccc3-n3cccc32)cc1 (centres undefined) | 1.1* | 3 | -1 | 1 | 5
O=C(NCCc1ccccc1)c1noc2c1CCCCC2 | -1 | 12* | 4.3* | 3 | 2
COc1ccc(NC(=O)CS(=O)(=O)Cc2nc(-c3ccc(C)cc3)oc2C)cc1 | -1 | 1 | 0 | 1 | 4
Cc1cccc(-c2cccc3c4c([nH]c23)[C@@H]2C[C@H](N(C)C(=O)c3ccccc3C)[C@H]([C@H](C)O)C(=O)N2CC4)c1 | -1 | -1 | 0 | nt | -2
Cc1ccc(NC(=O)CSc2nnc(-c3cccnc3)n2Cc2ccco2)cc1C | -1 | 1 | 1 | nt | -3
COC(=O)[C@H](C(C)C)N1CCc2nnn(Cc3ccccc3)c2-c2cc(F)ccc2S1(=O)=O | -1 | 1 | 0 | nt | -2
O=C1OC(Cc2ccccn2)C(O)=C1C1=NCCCCN1 (centres undefined) | -1 | 13* | 2 | 5.3* | 4
SMILES | ssDAF12 agonist | hgDAF-12 ag | DAX1 inh-1 | DAX1 inh-2 | hcDAF12 agonist
O=C(Nc1ccc(Cl)cc1C(F)(F)F)c1ccccc1Cl | -1 | 4 | 0 | 0 | -3
Cc1ccc(-c2nc3cc(N)ccc3o2)c(C)c1 | 0 | 12* | 2 | 1 | 5
CC(C)CN1C(=O)C[C@]2(C(=O)N(C)c3ccc(NS(=O)(=O)C4CCCCC4)cc32)C1c1ccccc1 (some centres undefined) | -1 | 3 | 0 | nt | -2
Cc1cccc(NC(=O)[C@H]2CC(=O)O[C@@H]2c2ccccc2)c1C | -2 | 2 | -1 | nt | 1
O=C(CCNC(=O)c1ccccc1Cl)NCCCSc1ccccc1 | -1 | 0 | 0 | 0 | -1
CCOC(=O)c1ccc(S(=O)(=O)NNS(=O)(=O)c2ccc(C)cc2)cc1 | 0 | 2 | -1 | 2 | 0
CCn1ncc(N(C)N)c(Cl)c1=O | 1.1* | 3 | 0 | 1 | 2
O=C(NCCc1ccccc1)OCc1cn(-c2c(F)cccc2F)nn1 | -1 | 0 | 0 | nt | -1
O=C(Nc1ccc2c(c1)CCC2)C1CCCN(c2ncccn2)C1 (centres undefined) | -1 | 11* | 2 | 1 | 2
C(=N\Nc1nccc(-c2cccnc2)n1)/c1ccccc1 | -1 | 7 | 1 | nt | 2
CC(C)(C)c1ccc(S(=O)(=O)NNC(=O)c2cc3ccccc3[nH]2)cc1 | 0 | 8 | 1 | -1 | 6.5*
COc1ccc(C(C)=O)cc1COC(=O)Cc1n[nH]c(=O)c2ccccc12 | -1 | 1 | 1 | 5.3* | 0
O=C(CC1=NCCNC(c2ccccc2)C1)c1ccccc1O (centres undefined) | 0 | 7 | 1 | 0 | 5.8*
Cc1ccc(C(=O)CSc2nnc3ccccn23)c(C)c1 | 0 | 11* | 4.4* | 1 | 5.7*
COc1ccc2nc(NC(=O)c3ccc(NC(=O)C4CCCO4)cc3)sc2c1 (centres undefined) | 0 | 0 | -1 | 0 | -1
CCOc1ccc(NC(=O)c2[nH]c(C)c(C(C)=O)c2C)cc1 | -1 | 1 | 0 | 0 | -1
CC(C)(C)N=Cc1cc(-c2ccccc2)sc1O | 0 | 12* | 2 | 2 | 1
Cc1cc(C(=O)COC(=O)Cc2n[nH]c(=O)c3ccccc23)c(C)n1-c1cccc(C(F)(F)F)c1 | -2 | -3 | -1 | -2 | -4
Cc1ccc(S(=O)(=O)N2CCCc3nc(C)c(C)cc32)cc1 | 0 | -2 | -2 | nt | -2
COc1ccc(-c2nc(-c3ccc(Br)cc3)no2)c(OC)c1 | 1.0* | 12* | 3 | 4 | 4
COC(=O)[C@H](Cc1ccccc1)N1CC=CS1(=O)=O | -1 | 0 | 0 | nt | -1
O=C1c2ccccc2C(=O)N1CCCCON1C(=O)c2ccccc2C1=O | -2 | 3 | 1 | 0 | -1
COc1ccccc1CNC(=O)C1CC(c2ccccc2[N+](=O)[O-])=NO1 (centres undefined) | 0 | 1 | 0 | -1 | 6.1*
CCCSc1nc2cc(C)c(C)cc2n1CC(O)CO (centres undefined) | -1 | 4 | 0 | -1 | 0
O=[N+]([O-])c1ccc(NN=Cc2ccccc2)nc1 | 0 | 9 | 2 | 2 | 4
SMILES | ssDAF12 agonist | hgDAF-12 ag | DAX1 inh-1 | DAX1 inh-2 | hcDAF12 agonist
CCN(CC)C(=O)C1CCCN(C(=O)c2ccc3nc(-c4cccc(OC)c4)oc3c2)C1 (centres undefined) | -1 | 2 | 1 | -1 | 1
C[C@@H]1CN(Cc2nc(-c3cccs3)no2)C[C@H](C)O1 | 0 | 2 | 1 | 9.4* | 0
Cn1cc(C=CC(=O)O)c2nccnc21 | 1.3* | 2 | 0 | 0 | 4
Cc1ccc2c(c1)/C(=C/c1ccco1)C(=O)N2 | -2 | 0 | -1 | 5.1* | 0
Nc1ccc2oc3ccc(N)cc3c(=O)c2c1 | 1 | 11* | 4.2* | 0 | 5.6*
Cc1cccnc1NC(=O)c1ccc2c(c1)OCCO2 | 0 | 5 | 3 | 1 | 2
CN(C)c1ccc2c(c1)C(=NO)c1ccccc1-2 | nt | nt | nt | 4.4* | nt
